Set-up in all cases: scale not given: direction of the effect not stated beside the values
Assay [1] concerns the target Protein translocase subunit SecA (Escherichia coli (strain K12)) (UniProt P10408). Briefly: Assay to Identify E. coli SecA ATPase Inhibitors. The class given is functional. As to conditions: 30 µM.
Assay [2] addresses T1, Ubiquitin-activating enzyme e1, putative (Leishmania donovani (strain BPK282A1)) (UniProt E9BSI1).
T1 sequence (whole entry): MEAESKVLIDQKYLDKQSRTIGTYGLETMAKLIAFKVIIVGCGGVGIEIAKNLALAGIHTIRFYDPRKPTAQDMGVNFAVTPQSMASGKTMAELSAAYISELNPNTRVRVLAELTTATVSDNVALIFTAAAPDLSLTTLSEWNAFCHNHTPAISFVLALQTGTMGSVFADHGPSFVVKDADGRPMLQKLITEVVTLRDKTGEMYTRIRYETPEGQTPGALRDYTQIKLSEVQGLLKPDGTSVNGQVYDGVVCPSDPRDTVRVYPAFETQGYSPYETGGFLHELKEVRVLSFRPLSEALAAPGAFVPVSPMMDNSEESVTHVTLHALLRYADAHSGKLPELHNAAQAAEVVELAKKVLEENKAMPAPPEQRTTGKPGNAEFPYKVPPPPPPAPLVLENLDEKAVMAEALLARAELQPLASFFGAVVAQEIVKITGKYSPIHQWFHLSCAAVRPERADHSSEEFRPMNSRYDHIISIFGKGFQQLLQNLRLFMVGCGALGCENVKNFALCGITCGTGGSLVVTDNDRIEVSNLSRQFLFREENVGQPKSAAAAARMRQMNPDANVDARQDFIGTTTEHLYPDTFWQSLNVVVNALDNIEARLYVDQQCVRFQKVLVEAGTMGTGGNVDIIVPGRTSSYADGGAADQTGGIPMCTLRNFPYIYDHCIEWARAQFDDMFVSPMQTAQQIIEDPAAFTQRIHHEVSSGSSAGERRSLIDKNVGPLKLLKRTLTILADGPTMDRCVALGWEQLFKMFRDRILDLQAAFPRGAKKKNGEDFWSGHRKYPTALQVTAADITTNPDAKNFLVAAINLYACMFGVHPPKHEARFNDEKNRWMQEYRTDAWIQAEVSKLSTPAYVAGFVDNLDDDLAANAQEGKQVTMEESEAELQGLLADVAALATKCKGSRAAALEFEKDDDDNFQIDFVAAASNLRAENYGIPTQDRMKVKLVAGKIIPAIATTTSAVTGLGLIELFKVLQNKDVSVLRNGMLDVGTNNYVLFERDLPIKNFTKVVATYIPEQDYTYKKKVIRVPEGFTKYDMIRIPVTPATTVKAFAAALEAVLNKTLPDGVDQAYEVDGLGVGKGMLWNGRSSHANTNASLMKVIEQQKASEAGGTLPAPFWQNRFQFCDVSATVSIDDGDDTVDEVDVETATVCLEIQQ
Nature of the assay: Leishmania donovani Ubiquitin Activating Enzyme (LdE1). The class given is functional. To be noted: 30 µM.

Assay [3] addresses AMP-activated protein kinase, AMPK (Homo sapiens) (UniProt P54646+O43741+P54619+Q9UGJ0+Q9Y478+Q13131+Q9UGI9). Briefly: AMP-dependent Kinase enzyme assay. An in vitro enzyme assay that detects ADP turnover that is directly proportional to AMPK activity. This uses naive AMPK that is activated during the assay with MK-8722. Format: functional. As to conditions: 30 µM.
Assay [4] deals with Sialic acid-binding Ig-like lectin 9 (Homo sapiens) (UniProt Q9Y336). Briefly: Hs-Siglec9 ALPHAscreen SOP 20170721. As to conditions: 10 µM. A general note: In Alpha technology, singlet oxygen from a donor bead excites a nearby acceptor bead.
Chain of Sialic acid-binding Ig-like lectin 9 (Homo sapiens) (Q9Y336 whole entry): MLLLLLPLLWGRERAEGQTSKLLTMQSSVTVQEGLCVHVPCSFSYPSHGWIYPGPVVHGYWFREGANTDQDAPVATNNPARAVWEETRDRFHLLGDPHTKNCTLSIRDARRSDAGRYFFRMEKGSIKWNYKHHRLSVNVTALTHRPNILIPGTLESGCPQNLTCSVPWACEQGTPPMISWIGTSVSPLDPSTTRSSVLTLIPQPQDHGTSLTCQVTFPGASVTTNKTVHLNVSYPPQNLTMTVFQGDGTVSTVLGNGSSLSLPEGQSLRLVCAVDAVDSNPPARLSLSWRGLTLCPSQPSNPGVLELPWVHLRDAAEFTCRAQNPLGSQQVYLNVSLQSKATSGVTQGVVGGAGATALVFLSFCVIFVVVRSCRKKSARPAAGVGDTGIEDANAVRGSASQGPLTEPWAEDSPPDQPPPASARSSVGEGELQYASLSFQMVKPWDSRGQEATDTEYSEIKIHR
The next assay deals with Trypanosoma cruzi. Nature of the assay: Trypanosoma cruzi phosphomannomutase and mannose-1-phosphate guanylyltransferase assay. The class given is functional. As to conditions: 10 µM.
For assay [5], the target named is T2, Arginase-2, mitochondrial (Homo sapiens) (UniProt P78540).
T2 sequence (whole entry): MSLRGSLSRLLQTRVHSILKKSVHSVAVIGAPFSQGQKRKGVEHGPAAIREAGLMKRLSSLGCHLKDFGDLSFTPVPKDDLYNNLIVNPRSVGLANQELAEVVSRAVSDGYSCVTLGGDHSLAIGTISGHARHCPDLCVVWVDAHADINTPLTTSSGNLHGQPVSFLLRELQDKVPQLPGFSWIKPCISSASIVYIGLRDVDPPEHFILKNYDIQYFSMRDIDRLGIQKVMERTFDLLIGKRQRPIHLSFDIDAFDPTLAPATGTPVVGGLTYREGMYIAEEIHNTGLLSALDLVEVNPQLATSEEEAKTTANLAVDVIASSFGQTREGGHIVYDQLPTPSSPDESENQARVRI
Briefly: in vitro enzyme assay to detect the production of urea directly proportional to the activity of Arginase II. Also: in the data most compounds retested in dose-response had high values. The class given is functional. As to conditions: 33.3 µM.

For assay [6], the target named is T3, Proteasome subunit beta (Trypanosoma cruzi) (UniProt O96673).
T3 sequence (whole entry): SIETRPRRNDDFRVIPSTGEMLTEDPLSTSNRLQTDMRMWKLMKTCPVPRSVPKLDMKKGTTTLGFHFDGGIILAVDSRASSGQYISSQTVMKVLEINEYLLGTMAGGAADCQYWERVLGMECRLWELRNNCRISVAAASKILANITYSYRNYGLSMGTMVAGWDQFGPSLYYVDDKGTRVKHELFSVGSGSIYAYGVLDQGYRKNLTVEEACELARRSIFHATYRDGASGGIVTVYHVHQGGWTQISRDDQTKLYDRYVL
Briefly: Trypanosoma cruzi proteasome chymotrypsin-like activity (TcProtChymo) assay. Also: in the data most compounds retested in dose-response had high values. The class given is functional. To be noted: 9.37 µM.

The species named for the next assay is Homo sapiens. Briefly: To identify inhibition of the IFN signalling (Jak-Stat) pathway via expression of an eGFP reporter gene under the control of an IFN-stimulated response element (ISRE) containing MxA promoter. Format: functional. As to conditions: 30 µM.
Assay [7] has as its target T4, Tyrosyl-tRNA synthetase, putative (Trypanosoma cruzi (strain CL Brener)) (UniProt Q4DSP6).
T4 sequence (whole entry): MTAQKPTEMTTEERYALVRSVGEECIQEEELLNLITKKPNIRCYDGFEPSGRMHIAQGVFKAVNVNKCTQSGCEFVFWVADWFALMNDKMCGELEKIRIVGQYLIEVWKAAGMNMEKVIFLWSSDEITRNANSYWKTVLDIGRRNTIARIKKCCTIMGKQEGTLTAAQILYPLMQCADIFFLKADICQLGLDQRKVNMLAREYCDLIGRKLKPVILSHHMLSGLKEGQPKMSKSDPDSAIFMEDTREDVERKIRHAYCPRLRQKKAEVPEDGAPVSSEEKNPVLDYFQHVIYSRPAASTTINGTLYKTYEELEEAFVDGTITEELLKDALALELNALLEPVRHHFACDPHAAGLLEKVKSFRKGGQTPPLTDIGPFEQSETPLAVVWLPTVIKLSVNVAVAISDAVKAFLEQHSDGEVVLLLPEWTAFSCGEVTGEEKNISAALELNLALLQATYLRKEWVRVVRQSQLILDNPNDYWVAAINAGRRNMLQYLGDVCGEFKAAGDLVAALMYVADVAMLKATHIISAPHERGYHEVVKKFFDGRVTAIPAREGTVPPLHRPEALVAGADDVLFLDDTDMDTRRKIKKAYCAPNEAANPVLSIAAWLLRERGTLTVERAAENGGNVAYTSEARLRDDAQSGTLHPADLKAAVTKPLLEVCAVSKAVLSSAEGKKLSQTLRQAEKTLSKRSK
Nature of the assay: Trypanosoma cruzi tyrosyl tRNA synthetase (TcYRS) _High Tyrosine SOP. Also: in the data most compounds retested in dose-response had high values. The class given is functional. To be noted: 30 µM.

Assay [8] addresses T4, Tyrosyl-tRNA synthetase, putative (Trypanosoma cruzi (strain CL Brener)). Briefly: Trypanosoma cruzi tyrosyl tRNA synthetase (TcYRS) SOP. The class given is functional. As to conditions: 30 µM.
In assay [9] the target is Chromo domain-containing protein 1 (Saccharomyces cerevisiae (strain ATCC 204508 / S288c) (Baker's yeast)) (UniProt P32657). Nature of the assay: ScCHD-1 Enzyme Inhibition Assay. Also: in the data most compounds retested in dose-response had high values. To be noted: 30 µM. The class given is functional.
Chain of Chromo domain-containing protein 1 (Saccharomyces cerevisiae (strain ATCC 204508 / S288c) (Baker's yeast)) (P32657 whole entry, the tested form may be a part): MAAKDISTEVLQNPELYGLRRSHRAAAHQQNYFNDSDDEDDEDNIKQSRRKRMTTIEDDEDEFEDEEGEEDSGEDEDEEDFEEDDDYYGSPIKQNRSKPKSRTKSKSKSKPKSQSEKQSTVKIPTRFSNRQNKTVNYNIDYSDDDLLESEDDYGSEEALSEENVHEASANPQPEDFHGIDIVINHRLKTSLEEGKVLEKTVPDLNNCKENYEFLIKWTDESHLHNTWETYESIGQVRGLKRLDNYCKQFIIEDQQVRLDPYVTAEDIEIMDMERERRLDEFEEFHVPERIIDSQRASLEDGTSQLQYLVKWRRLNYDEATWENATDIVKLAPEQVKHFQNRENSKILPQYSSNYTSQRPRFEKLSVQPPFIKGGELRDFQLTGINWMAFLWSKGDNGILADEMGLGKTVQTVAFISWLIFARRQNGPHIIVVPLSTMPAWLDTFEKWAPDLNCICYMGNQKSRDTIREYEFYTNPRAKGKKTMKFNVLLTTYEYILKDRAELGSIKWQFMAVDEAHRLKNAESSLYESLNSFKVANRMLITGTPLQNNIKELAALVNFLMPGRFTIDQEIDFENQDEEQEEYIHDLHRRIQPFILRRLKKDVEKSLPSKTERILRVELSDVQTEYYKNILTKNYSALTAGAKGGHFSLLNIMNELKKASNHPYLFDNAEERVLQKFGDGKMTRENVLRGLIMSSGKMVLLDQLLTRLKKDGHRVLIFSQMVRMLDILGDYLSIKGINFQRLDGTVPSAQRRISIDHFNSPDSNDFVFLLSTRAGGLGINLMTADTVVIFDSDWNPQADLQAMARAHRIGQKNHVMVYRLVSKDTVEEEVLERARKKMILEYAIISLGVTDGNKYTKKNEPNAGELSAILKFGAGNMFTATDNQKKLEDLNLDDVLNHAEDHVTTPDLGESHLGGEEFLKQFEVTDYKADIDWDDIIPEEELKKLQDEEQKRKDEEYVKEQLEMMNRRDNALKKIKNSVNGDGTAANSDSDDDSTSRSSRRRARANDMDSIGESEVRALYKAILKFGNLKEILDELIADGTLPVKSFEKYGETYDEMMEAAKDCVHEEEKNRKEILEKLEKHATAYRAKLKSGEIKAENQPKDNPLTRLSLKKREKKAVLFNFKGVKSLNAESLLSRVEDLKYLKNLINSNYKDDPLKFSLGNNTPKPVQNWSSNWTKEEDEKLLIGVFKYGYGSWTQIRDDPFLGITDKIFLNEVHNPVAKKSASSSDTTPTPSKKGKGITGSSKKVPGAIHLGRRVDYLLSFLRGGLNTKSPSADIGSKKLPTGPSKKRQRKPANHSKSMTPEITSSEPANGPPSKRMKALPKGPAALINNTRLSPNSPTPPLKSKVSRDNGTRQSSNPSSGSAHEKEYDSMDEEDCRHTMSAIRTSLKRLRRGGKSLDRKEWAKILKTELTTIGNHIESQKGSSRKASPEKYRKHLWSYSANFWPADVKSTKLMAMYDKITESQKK

Structures are written as SMILES. For some of these results: Entries with a potency or affinity are not part of this list.

The record followed here is ChEMBL document CHEMBL3988442, “University of Dundee, Small-Polar-MMV Screening Library” (2021).

Chain of Protein translocase subunit SecA (Escherichia coli (strain K12)) (P10408 whole entry): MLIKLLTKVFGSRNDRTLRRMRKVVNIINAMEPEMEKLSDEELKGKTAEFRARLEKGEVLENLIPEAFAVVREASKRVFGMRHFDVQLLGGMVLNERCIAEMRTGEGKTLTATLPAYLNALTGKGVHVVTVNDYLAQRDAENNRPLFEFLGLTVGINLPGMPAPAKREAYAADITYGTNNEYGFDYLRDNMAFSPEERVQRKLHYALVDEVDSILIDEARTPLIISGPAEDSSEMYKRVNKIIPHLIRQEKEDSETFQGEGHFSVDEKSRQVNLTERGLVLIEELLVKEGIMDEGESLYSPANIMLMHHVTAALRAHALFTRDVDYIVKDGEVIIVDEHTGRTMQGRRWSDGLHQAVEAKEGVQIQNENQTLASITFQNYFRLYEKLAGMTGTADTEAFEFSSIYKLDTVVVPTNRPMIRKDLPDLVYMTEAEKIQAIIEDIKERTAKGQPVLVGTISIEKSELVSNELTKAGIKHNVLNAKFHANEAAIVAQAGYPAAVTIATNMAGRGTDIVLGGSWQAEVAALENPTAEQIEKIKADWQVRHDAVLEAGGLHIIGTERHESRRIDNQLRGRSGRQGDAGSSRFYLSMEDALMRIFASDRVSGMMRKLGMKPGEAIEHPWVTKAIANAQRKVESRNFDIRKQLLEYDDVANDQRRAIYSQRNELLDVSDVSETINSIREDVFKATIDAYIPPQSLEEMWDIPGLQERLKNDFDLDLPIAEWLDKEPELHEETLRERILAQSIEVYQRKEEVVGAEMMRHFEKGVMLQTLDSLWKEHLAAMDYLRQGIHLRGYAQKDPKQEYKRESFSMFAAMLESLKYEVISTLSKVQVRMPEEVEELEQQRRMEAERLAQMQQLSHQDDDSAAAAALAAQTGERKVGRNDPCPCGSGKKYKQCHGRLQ

`CCOCC1CN(S(C)(=O)=O)Cc2cnn(C)c21` (stereo unspecified): the Percent Effect in [1] was -0.898%; in assay [2] it was 16%; in [3], -7.73%; in assay [4], 10.1%; in the assay on Trypanosoma cruzi, 5.79%; in assay [5] it was -43.9%. Further, the Percent Effect in assay [6] is 10.8%; in the assay filed under Homo sapiens it was -2.61%; in [7] it was 4.17%; in assay [8], 12.5%; in [9], -7.93%.
As to `CC(c1nc(C2CC2)no1)N1CCN(Cc2ccccc2F)CC1` (stereo unspecified), the Percent Effect was -2.5% in [1]; 3.8% in assay [2]; 3.7% in [3]; 3.98% in assay [4]; -0.718% in the assay with Trypanosoma cruzi; 2.8% in [5]. Besides, the Percent Effect was 1.2% in assay [6]; -11.4% in the assay filed under Homo sapiens; 2.08% in assay [7]; 7.59% in assay [8]; -0.861% in [9].
For the molecule `Cn1cc(CCNC(=O)NC2CCS(=O)(=O)C2)cn1` (stereo unspecified), the Percent Effect is -5.97% in [1]; -1.39% in [2]; -3.17% in assay [3]; -1.6% in assay [4]; -4.57% in the assay on Trypanosoma cruzi; -0.442% in assay [5]. Further, the Percent Effect was 11.8% in assay [6]; -0.804% in the assay listed under Homo sapiens; 0% in assay [7]; 5.13% in [8]; -1.44% in [9].
Consider `O=C(c1ccn(-c2cccc(Cl)c2)n1)N1CCN(C2CC2)CC1`, for which the Percent Effect in assay [1] is -11.5%; in assay [2] it was 10.4%; in assay [3] it was -3.12%; in assay [4], 2.64%; with Trypanosoma cruzi, -4.49%; in assay [5], -1.78%. The Percent Effect was 27.5% in assay [6]; 29.6% in the assay listed under Homo sapiens; -0.971% in assay [7]; -4.88% in assay [8]; -3.18% in [9].
`Cc1ccc(C(=O)N2CCC3(CCC(=O)N(CC(N)=O)C3)CC2)c(O)c1`: the Percent Effect in assay [1] is 1.03%; in assay [2], 4.17%; in [3], -0.266%; in [4], -3.34%; in the assay with Trypanosoma cruzi, -2.82%; in [5] it was -2.65%. Besides, the Percent Effect was 14.2% in [6]; -6.14% in the assay filed under Homo sapiens; 3.16% in [7]; 5.13% in assay [8]; -3% in assay [9].
`COc1ccc(C(=O)N2CCCC(CNS(C)(=O)=O)C2)cc1F` (stereo unspecified): the Percent Effect in assay [1] was -4.66%; in [2], 8.11%; in assay [3], -5.72%; in assay [4], 6.16%; in the assay on Trypanosoma cruzi, -3.3%; in assay [5] it was 2.4%. Moreover, the Percent Effect in assay [6] was 0.18%; in the assay listed under Homo sapiens it was 6.39%; in assay [7], 5.42%; in assay [8], 16.1%; in [9], -6.29%.
Turning to `COc1ccccc1C(=O)NC(CC(=O)O)c1cccs1` (stereo unspecified), the Percent Effect in assay [1] was -3.27%; in assay [2], 13.9%; in assay [3], 0.385%; in [4] it was 5.67%; with Trypanosoma cruzi, -1.33%; in [5], 2.8%. Also, the Percent Effect in assay [6] was 20.2%; in the assay listed under Homo sapiens, -5.53%; in assay [7], 5.21%; in assay [8] it was 12.7%; in [9] it was -19.2%.
Take `O=C(NCc1ccccc1)c1nnc2ccc(N3CCOCC3)cc2n1`: the Percent Effect in [1] was -4.99%; in [2], -1.33%; in assay [3], 67.7%; in assay [4] it was 2.19%; in the assay with Trypanosoma cruzi, -3.73%; in assay [5], -10.4%. The Percent Effect is 14.1% in assay [6]; 4.89% in the assay filed under Homo sapiens; 6.35% in assay [7]; 7.69% in assay [8]; -13.2% in assay [9].
Consider `Cc1csc(C2CCCN(C(=O)c3cc(Cl)c[nH]3)C2)n1` (stereo unspecified), for which the Percent Effect in assay [1] is -4.24%; in assay [2] it was 5.41%; in [3] it was -0.992%; in [4] it was 9.99%; in the assay on Trypanosoma cruzi it was -5%; in assay [5] it was -2%. Further, the Percent Effect in assay [6] was 3.96%; in the assay filed under Homo sapiens it was 19%; in [7], 14.3%; in assay [8], 13.6%; in assay [9] it was -2.75%.
Consider `Cc1nnc2n1CCN(C(=O)c1cc(C)n(-c3ccccn3)c1C)C2`, for which the Percent Effect was -5.88% in assay [1]; 13.2% in assay [2]; -9.47% in assay [3]; 3.77% in [4]; -1.03% in the assay with Trypanosoma cruzi; 3.6% in assay [5]. Moreover, the Percent Effect was determined as 17% in assay [6]; 4.26% in the assay filed under Homo sapiens; 4.43% in [7]; 13.6% in [8]; 2.79% in [9].
As to `O=C(CCNC(=O)c1ccccc1N1CCOCC1)NC1CCCC1`, the Percent Effect in assay [1] was -4.31%; in assay [2] it was 16.4%; in assay [3], -6.31%; in assay [4] it was 6.63%; with Trypanosoma cruzi, 4.76%; in assay [5], -0.798%. Moreover, the Percent Effect was 13.1% in [6]; -7.41% in the assay listed under Homo sapiens; 8.33% in assay [7]; 21% in assay [8]; -9.11% in assay [9].
